TRHR PAM = TRH receptor (human) allosteric enhancement. P34981. TRHR cells, fluo-8 calcium fluorescence, EC20 TRH enhancement. enhancement, % at 2 µM. 0.66% of 360,000 active; in the data active means enhancement above about 30%; further: 0% is about no effect
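Enhancer read-out: after compound pinning and an initial kinetic agonist-mode read, an EC20 of TRH (10 nM final) was injected and fluo-8 calcium signal (Ex 480/Em 530) followed at 1 s/cycle for 100 cycles in TRHR-expressing cells.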
TRHR ag = TRH receptor (human) agonism | P34981 | TRHR cells, calcium flux fluo-8, FDSS agonist mode | activation, % at 2 µM | 0.18% of 360,000 active; further: 0% is about no effect
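TRHR-expressing cells loaded with fluo-8 calcium dye; 23 nL library compound pin-transferred, kinetic FDSS fluorescence (Ex 480/Em 530) recorded about 180 s for agonist-induced calcium release, before a 10 nM TRH EC20 addition for potentiator mode.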
D1 antagonist = antagonists of human D1 dopamine receptor; P21728; HEK293 TREx D1 cells, calcium flux, dopamine EC80; active compounds read low; activity change, negative = inhibition, % at 10 µM; 3.2% of 360,000 active; AID 504652; in the data active means activity change below about -30%; further: on the % scale 0 is the no-effect control and ±100 the full control effect
Target sequence (P21728 whole entry, looked up): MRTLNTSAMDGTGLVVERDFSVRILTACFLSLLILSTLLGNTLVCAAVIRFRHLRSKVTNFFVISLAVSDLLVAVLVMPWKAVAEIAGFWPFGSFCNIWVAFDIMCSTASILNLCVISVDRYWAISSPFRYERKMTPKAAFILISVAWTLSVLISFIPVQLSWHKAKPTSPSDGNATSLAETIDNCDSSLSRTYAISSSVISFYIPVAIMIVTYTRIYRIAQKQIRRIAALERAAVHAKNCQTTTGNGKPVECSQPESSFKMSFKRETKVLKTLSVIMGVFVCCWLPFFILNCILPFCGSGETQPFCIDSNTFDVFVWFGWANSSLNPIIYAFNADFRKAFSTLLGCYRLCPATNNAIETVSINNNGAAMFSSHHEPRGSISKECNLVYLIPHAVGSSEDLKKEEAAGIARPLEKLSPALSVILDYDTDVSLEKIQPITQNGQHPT
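Allosteric or orthosteric antagonism assessed as attenuation of the calcium response to EC80 dopamine, added 180 s after compound, in induced HEK293 Trex D1 cells loaded with no-wash calcium dye.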
D1 ag = agonists of human D1 dopamine receptor. P21728. HEK293 T-REx D1 cells, calcium flux, agonist mode. activation, % at 2 µM. 1% of 360,000 active. AID 504660; further: 0% is about no effect
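Inducible HEK293 T-REx D1 cells, force-coupled to calcium signalling, were plated at 4000 cells/well with tetracycline and held overnight at 30 C. After no-wash calcium dye loading, compound-evoked calcium rise over 180 s flagged agonists.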
D1 potentiator = potentiators of human D1 dopamine receptor; P21728; HEK293 TREx D1 cells, calcium flux, dopamine EC20 potentiation; potentiation, % at 10 µM; 0.036% of 360,000 active; AID 504651; in the data active means potentiation above about 30%; further: 0% is about no effect
* hit, by the source's call. Compounds with a hit are over-represented: about 4.6% of the library has one in this group of screens. Unless noted, no stated cut-off is given here; in the data, active means activation above about 30%; inactive means the rest.

What do the screens show for `Cc1ccc(C)c(Cn2nnc(C(=O)NCc3ccccc3)c2N)c1`?
TRHR PAM: 21.4; TRHR ag: -0.4; D1 antagonist: -6.4; D1 ag: 41.1*; D1 potentiator: -0.7

What do the screens show for `Cc1ccc(O)c(NC(=O)CSc2n[nH]c(C)c2[N+](=O)[O-])c1`?
TRHR PAM: -0.1; TRHR ag: 0.2; D1 antagonist: -33.6*; D1 ag: 16.1; D1 potentiator: -7.1

Results for O=C(CCc1nc(-c2cccs2)no1)Nc1ccccc1[N+](=O)[O-] ?
TRHR PAM: 6.2; TRHR ag: -0.4; D1 antagonist: -19.4; D1 ag: 5.0; D1 potentiator: -0.2

Results for Cc1noc(C)c1-c1ccc2ncnc(NCc3cccc(-c4ccccc4)c3)c2c1 ?
TRHR PAM: 1.4; TRHR ag: 0.8; D1 antagonist: -33.9*; D1 ag: 15.9; D1 potentiator: -6.5

Results for O=C(CNCC1CCCCC1)Nc1ccc(OC(F)(F)F)cc1 ?
TRHR PAM: -14.4; TRHR ag: 12.1; D1 antagonist: -42.4*; D1 ag: 93.1*; D1 potentiator: -2.7

What do the screens show for `C/C(=N/NC(=O)c1ccncc1)c1cc2ccc(O)cc2oc1=O`?
TRHR PAM: 4.9; TRHR ag: 23.9; D1 antagonist: -7.0; D1 ag: 40.6*; D1 potentiator: -2.3

What do the screens show for `COc1ccc(-c2nnc(N3CCOCC3)c3ccccc23)cc1`?
TRHR PAM: 38.6*; TRHR ag: 0.2; D1 antagonist: -8.2; D1 ag: 1.9; D1 potentiator: -4.7

How did CCOC(=O)c1[nH]c(C)c(C(=O)OCC(=O)NCc2ccc(OC)cc2)c1C do in these assays?
TRHR PAM: -2.4; TRHR ag: -0.8; D1 antagonist: -24.9; D1 ag: 0.9; D1 potentiator: 0.8

What do the screens show for `Cc1oc(-c2ccc(Cl)cc2)nc1CS(=O)CC(=O)NCc1ccc(Cl)cc1` (stereo unspecified)?
TRHR PAM: 0.4; TRHR ag: -0.3; D1 antagonist: -4.5; D1 ag: 2.2; D1 potentiator: 2.0

How did O=[N+]([O-])c1ccc(N2N=C(c3ccccc3)CC2c2ccccc2O)cc1 (stereo unspecified) do in these assays?
TRHR PAM: 12.7; TRHR ag: 23.8; D1 antagonist: 1.8; D1 ag: 62.7*; D1 potentiator: -8.7

How did CN(CC(=O)NC(=O)NCc1ccccc1)Cc1ccc(Cl)c(Cl)c1 do in these assays?
TRHR PAM: 1.7; TRHR ag: 0.5; D1 antagonist: -6.3; D1 ag: 10.9; D1 potentiator: -0.8

Results for C=CCN(CC(=O)NCc1ccc(F)cc1)C(=O)c1csnn1 ?
TRHR PAM: -0.1; TRHR ag: 0.3; D1 antagonist: -35.3*; D1 ag: 3.8; D1 potentiator: 8.6

Results for CCc1ccc(-c2cc(C(=O)N/N=C/c3ccco3)[nH]n2)cc1 ?
TRHR PAM: -0.1; TRHR ag: -0.2; D1 antagonist: -67.3*; D1 ag: 26.5; D1 potentiator: 3.2

Results for COc1ccc(-c2cc(C(F)(F)F)n3nc(C(=O)Nc4sc5c(c4C(=O)OC(C)C)CCC(C)C5)cc3n2)cc1 (stereo unspecified) ?
TRHR PAM: -5.5; TRHR ag: 0.3; D1 antagonist: 6.6; D1 ag: 0.0; D1 potentiator: -1.4

How did Cc1cc(C)cc(Nc2c3c(nc4ncnn24)CCC3)c1 do in these assays?
TRHR PAM: -3.5; TRHR ag: -1.5; D1 antagonist: 2.5; D1 ag: -0.4; D1 potentiator: -2.4

What do the screens show for `O=C(CNC(=O)c1ccccc1)N/N=C/c1cccs1`?
TRHR PAM: -0.2; TRHR ag: 0.1; D1 antagonist: 9.3; D1 ag: 0.2; D1 potentiator: 1.5

How did CCCCC(CC(O)COCCC)c1n[nH]c(=S)n1-c1ccccc1 (stereo unspecified) do in these assays?
TRHR PAM: -3.0; TRHR ag: 0.5; D1 antagonist: -44.7*; D1 ag: 4.7; D1 potentiator: -2.5

How did CCOC(=O)c1c(NC(=O)c2cc3nc(-c4ccccc4)cc(C(F)(F)F)n3n2)sc2c1CCC(C)C2 (stereo unspecified) do in these assays?
TRHR PAM: 3.9; TRHR ag: 0.6; D1 antagonist: 21.1; D1 ag: 0.0; D1 potentiator: 0.7

How did O=C(N/N=C\c1cc2c(cc1Cl)OCO2)c1cccs1 do in these assays?
TRHR PAM: 5.1; TRHR ag: 1.9; D1 antagonist: 10.3; D1 ag: 0.4; D1 potentiator: -0.3

How did Cc1ccc(S(=O)(=O)c2nnn3c2nc(NCc2cccs2)c2sccc23)cc1C do in these assays?
TRHR PAM: -14.0; TRHR ag: 0.7; D1 antagonist: -59.0*; D1 ag: 2.3; D1 potentiator: -7.8
